Laboratory results reported in PubChem BioAssay AID686978 (National Center for Advancing Translational Sciences (NCATS), 2013).
Among all 420,000 compounds or so, about 64,000 (15%) were called active. Not shown: some 27% with an inconclusive outcome. Calls follow the shape of the dose curve; as a rule, active = well fitted inhibition curve with a large enough effect; inconclusive = small, poorly fitted or top-dose-only effect; inactive = flat fitted curve, though single readings scatter. Only a sample is shown.

assay: qHTS for Inhibitors of human tyrosyl-DNA phosphodiesterase 1 (TDP1): qHTS in cells in absence of CPT; details: DT40 Tdp1-/- hTDP1 cells, no CPT, ATP luminescence, 48 h; activity change, negative = growth inhibition: at 46.2 µM (top of the series); also: nearly all actives have a fitted effect of over 55% in size
Procedure, shortened: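 No-CPT arm: Tdp1-/-;hTDP1 DT40 cells (400/well) plus compounds, incubated ≥48 hr at 37 °C. Readout CellTiter-Glo luminescence.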
% is scaled to controls: 0 for no effect and ±100 for the full control effect; potency is read from the fitted curve at half-maximal effect.

Row | SMILES | activity change, negative = growth inhibition | Potency
1 | Cc1nc2ccc(C(=O)N3CCN(c4ccccc4)CC3)cc2s1 | -8.77% (inactive) | –
2 | COc1cccc(C(=O)Nc2nnc(S(=O)(=O)N(C)c3ccccc3)s2)c1 | -5.94% (inactive) | –
3 | N=c1c2c3c(sc2ncn1N)CCCCC3 | 19.2% (inactive) | –
4 | COC(=O)c1ccc(CSc2nnc(NC(C)C)s2)cc1 | -17.7% (inactive) | –
5 | C/C(=C\C(=O)c1cccnc1)Nc1ccc(C)c(C)c1 | -6.65% (inactive) | –
6 | CCOc1cc(/C=C(\C#N)c2nc(-c3cccs3)c(NC(C)=O)s2)ccc1O | – | 3.66 µM (active)
7 | Cc1ccc(-n2c(SCC(=O)Nc3cccc(F)c3)nc3c(oc4ccccc43)c2=O)cc1C | -22.3% (inactive) | –
8 | NC(=O)C1=C[C@H](c2csc3ccccc23)C[C@H](OCc2ccc(CO)cc2)O1 | – | 20.6 µM (active)
9 | COc1ccccc1N1CCN(/N=C/c2ccc(O)cc2O)CC1 | -1.21% (inactive) | –
10 | Cc1cccc(C(=O)NCC(=O)OCC(=O)N2CC3(C)CC2CC(C)(C)C3)c1 (stereo unspecified) | 2.52% (inactive) | –
11 | CCOC(=O)C1CN(S(=O)(=O)c2ccc(OC)cc2)c2cc(Cl)ccc2O1 (stereo unspecified) | – | 20.6 µM (active)
12 | COCCCNC(=O)CNC(=O)c1nn(-c2ccc(OC)cc2)c(=O)c2ccccc12 | 2.56% (inactive) | –
13 | CCOC(=O)C1CCN(C(=O)Nc2ccc(Cl)cc2)CC1 | -21.3% (inactive) | –
14 | CSc1ccc(S(=O)(=O)NCc2ccc(Cl)cc2)cc1 | -14.2% (inactive) | –
15 | FC(F)(F)c1ccccc1-c1cc(NCc2ccccc2)ncn1 | – | 9.2 µM (active)
16 | CC(C)(C)CC(=O)Nc1nnc(SCC(=O)NCc2cccs2)s1 | -21.9% (inactive) | –
17 | C=CCn1c(CSc2nc3ccccc3s2)nnc1SCC(=O)NCc1ccco1 | 1.91% (inactive) | –
18 | COc1ccc(NC(=O)N2CCCC(C(=O)Nc3ccccc3OC)C2)cc1 (stereo unspecified) | -1.09% (inactive) | –
19 | O=C(NNC(=S)NC1CC2CCC1C2)c1ccc(Cl)cc1 (stereo unspecified) | – | 23.1 µM (active)
20 | COc1ccc(CCn2ccc(O)c(Cc3ccc(Cl)cc3Cl)c2=O)cc1OC | -13.3% (inactive) | –
21 | COc1ccc(N=C(C)c2sc3ccccc3c2O)cc1 | 0.494% (inactive) | –
22 | COc1ccc(S(=O)(=O)N(CC(=O)NCc2ccco2)c2ccc(F)cc2)cc1 | -16% (inactive) | –

Row | SMILES | activity change, negative = growth inhibition | Potency
23 | O=C(Cc1ccc(S(=O)(=O)N2CCOCC2)s1)N1CCN(c2ccc(C(F)(F)F)cc2[N+](=O)[O-])CC1 | – | 9.2 µM (active)
24 | Cc1ccc(C(=O)N/C(=C\c2ccc(F)cc2)C(=O)NCCN2CCOCC2)cc1 | -6.92% (inactive) | –
25 | Cc1noc(/C=C/N(C)C)c1S(=O)(=O)N1CCCC(C(=O)NCc2ccco2)C1 (stereo unspecified) | 1.87% (inactive) | –
26 | Cc1ccccc1N1CC(C(=O)Nc2nnc(SCCC3OCCO3)s2)CC1=O (stereo unspecified) | – | inactive
27 | COC(=O)c1cc(C(=O)OCC(=O)Nc2cc(C)on2)cc([N+](=O)[O-])c1 | 0.11% (inactive) | –
28 | CCn1c(=O)cc(O)c2ccccc21 | -9.55% (inactive) | –
29 | O=C1C(=O)N(CC2COc3ccccc3O2)c2ccccc21 (stereo unspecified) | – | 1.46 µM (active)
30 | O=C(COC(=O)/C=C/c1cccs1)NC1CCCCC1 | 16.1% (inactive) | –
31 | CCC(C)C(NC(=O)C1CCC(=O)N1C(=O)OCc1ccccc1)C(=O)NC(C(=O)N1CCCC1C(N)=O)C(C)CC (stereo unspecified) | -5.48% (inactive) | –
32 | CCOc1cc(C(=O)Nc2c(C)ccc3nsnc23)cc(OCC)c1OCC | -22.1% (inactive) | –
33 | CCn1c(CNc2ccc(OC)cc2)nnc1SCC(=O)c1ccc(OC)cc1 | -21.5% (inactive) | –
34 | Cn1c(=O)c(=O)n(C)c2cc(S(=O)(=O)CCC(=O)N3CCCCC3)ccc21 | -4.15% (inactive) | –
35 | COc1ccc(-n2c(=O)c(-c3cn(C)c4ccccc34)nc3cnc(OC)nc32)cc1 | -3.92% (inactive) | –
36 | COc1cc(OC)cc(C(=O)Nc2nnc(SCC(=O)NCC3CCCO3)s2)c1 (stereo unspecified) | 5.33% (inactive) | –
37 | C=CCN(CC=C)S(=O)(=O)c1ccc(C(=O)Nc2nc3c(s2)CCc2ccccc2-3)cc1 | – | 10.3 µM (active)
38 | CCCC(=O)NC(=S)Nc1ccc(CN2CCOCC2)cc1 | 11.6% (inactive) | –
39 | CC1O[C@@H](OC2C(O)C(C)O[C@H](OC(=O)[C@]34CCC(C)(C)C[C@H]3C3=CCC5[C@@]6(C)CC(O)C(O[C@@H]7OC(CO)C(O)[C@@H](O)[C@@H]7O)[C@@](C)(C(=O)O)C6CC[C@@]5(C)[C@]3(CO)CC4)C2O[C@H]2OC(C)[C@@H](O[C@@H]3OCC(O[C@@H]4OC(CO)C(O)[C@H](O)C4O)[C@@H](O)[C@@H]3O)[C@H](O)C2O)C(O)C(O)C1O (stereo partly specified) | -0.939% (inactive) | –
40 | COc1ccccc1-n1cnc2cc(C(=O)NCC3CCCO3)ccc21 (stereo unspecified) | -7.49% (inactive) | –
41 | O=C(C1=C[C@H](c2coc3ccccc3c2=O)C[C@H](OCc2ccc(CO)cc2)O1)N1CCN(Cc2ccccc2)CC1 | – | 18.4 µM (active)
42 | CC(C)CC(NS(=O)(=O)c1ccc2c(c1)oc(=O)n2C)C(=O)NCc1ccccc1Cl (stereo unspecified) | -11.8% (inactive) | –
43 | Brc1ccc(C2CC(c3ccccc3)=Nc3ccccc3N2)cc1 (stereo unspecified) | – | 23.1 µM (active)
44 | Cc1cc(C)c2cc(C#N)c(N3CCNCC3)nc2c1 | – | 18.4 µM (active)

Row | SMILES | activity change, negative = growth inhibition | Potency
45 | CCCNC(=O)c1ccccc1NC(=O)CSCc1ccc(OC)cc1 | -8.44% (inactive) | –
46 | NS(=O)(=O)c1ccc(CNC(=O)c2ccc(Cl)cc2[N+](=O)[O-])cc1 | -20.7% (inactive) | –
47 | O=C(CC1SCCNC1=O)Nc1ccc(Cl)cc1 (stereo unspecified) | -10.1% (inactive) | –
48 | COC(=O)c1cnn2c(C(F)(F)F)cc(-c3ccco3)nc12 | -7.72% (inactive) | –
49 | Cc1ccc(OCC(=O)N/N=C\c2ccco2)c(C)c1 | -9.09% (inactive) | –
50 | CC1CC(C)CN(CCC(=O)Nc2ccc3c(c2)CCC3)C1 (stereo unspecified) | -21.9% (inactive) | –
51 | C=CCOc1cccc(CNn2cn[nH]c2=S)c1 | – | inactive
52 | Cc1ccc2c(c1)N(CC(=O)N1CCOCC1)C(=O)CO2 | 5.74% (inactive) | –
53 | OCCC1CN(Cc2ccc(Oc3ncccn3)cc2)CCN1CCc1ccccc1 (stereo unspecified) | -23.7% (inactive) | –
54 | Nc1nonc1-n1nnc(C(=O)N/N=C/C2CCCCC2)c1-c1ccccc1 | 6.3% (inactive) | –
55 | O=C(COC(=O)CNS(=O)(=O)c1ccccc1)NC12CC3CC(CC(C3)C1)C2 | -26.4% (inactive) | –
56 | Cc1ccc(NCc2n[nH]c(=S)n2-c2ccccc2)cc1Cl | -9.32% (inactive) | –
57 | Cc1nc2ccccc2c(C)c1C(=O)c1ccc(F)cc1 | -6.13% (inactive) | –
58 | Cc1cc(-c2ccnc(-n3ncc(C(=O)NCCc4ccncc4)c3C)n2)c(C)s1 | -20.8% (inactive) | –
59 | CCOc1ccc(N(CC)S(=O)(=O)N2CCCC(C(=O)Nc3ccc(C(C)=O)cc3)C2)cc1 (stereo unspecified) | – | 23.1 µM (active)
60 | NC1=NN(c2cccc(C(=O)O)c2)C(=O)C1 | 18% (inactive) | –
61 | O=C(c1ccco1)n1nc(-c2ccc(Cl)cc2)nc1NCc1ccccc1 | – | 18.4 µM (active)
62 | Cc1[nH]c2ccccc2c1/C=C(/C#N)C(=O)NC(C)C | -9.84% (inactive) | –
63 | CC(=O)Nc1ccccc1Sc1ccc2c3c(cccc13)C(=O)N(c1ccc(C)cc1)C2=O | – | 16.4 µM (active)
64 | COC(=O)Cc1ccc(NC(=S)NCc2ccco2)cc1 | -22.3% (inactive) | –
65 | Cc1nc2cccnc2nc1C | 10.1% (inactive) | –
66 | O=C1CCC(CCC(=O)N2CCCC(C(=O)c3ccc(Cl)cc3)C2)=NN1 (stereo unspecified) | -5.18% (inactive) | –
